{"source": "PubChem BioAssay AID2447", "about": "(National Center for Advancing Translational Sciences (NCATS), 2010)", "note": "This is one part of the list. Records with an inconclusive call do not appear. Calls of active or inactive are those of the source. Calls come from the whole dose curve.", "data": [{"assay": "Cell Viability Secondary Assay for Inhibitors of the Interaction of Thyroid Hormone Receptor and Steroid Receptor Coregulator 2", "settings": "HepG2 viability, ATP luminescence (CellTiter-Glo), 72 h", "from_the_text": "NIH Molecular Libraries Probe Production Network [MLPCN] NIH Chemical Genomics Center [NCGC] MLPCN Grant: DK058080 Assay Provider: R. Kip Guy, St. Jude Children's Research Hospital NCGC Assay Overview: Thyroid receptor (TR) regulates many homeostatic processes including basal metabolism, cardiovascular function, body weight, and lipid trafficking. TR modulators are potential therapeutics for obesity and hyperlipidemias but current thyroid analogs have undesirable side effects, particularly cardiac stimulation. This secondary assay characterized compounds identified in the qHTS for Inhibitors of the Interaction of Thyroid Hormone Receptor and Steroid Receptor Coregulator 2 (PubChem AID 1485). The effect of compounds on the viability of HepG2 cells was assessed by measuring ATP levels.\nNCGC Assay Protocol Summary: HepG2 cells were grown to 80% confluence, collected, and cells were dispensed at 500 cells/25 ul/well into 384 well plates (Costar 3712). Following transfer of 100 nL compound (ranging from 2.5 nM to 50 uM), cells were incubated for 72 hours at 37 C and 5% CO2. Following this incubation, plates were equilibrated at ambient temperature for 30 min, 25 ul of CellTiter-Glo (Promega) was added and luminescence was detected by an EnVision (PerkinElmer) reader.", "values": [{"smiles": "CS(=O)(=O)c1ccc(C(=O)OCC(=O)N2CCNc3ccccc32)cc1[N+](=O)[O-]", "Potency": "18 µM (active)"}, {"smiles": "CS(=O)(=O)c1ccc(C(=O)OCC(=O)N2CCC(c3ccccc3)CC2)cc1[N+](=O)[O-]", "Potency": "8.9 µM (active)"}, {"smiles": "O=C(COC(=O)c1cccc([N+](=O)[O-])c1)NC1C2CC3CC(C2)CC1C3", "note": "(stereo not drawn)", "outcome": "inactive"}]}]}
